Consider eight molecules from PubChem BioAssay (Tox21).

Molecules are shown by their SMILES. Unmarked numbers belong to inactive results. Records with an inconclusive call do not appear. The source made the active and inactive calls. Unless noted, calls come from the whole dose curve.

Assay [1] in a line: Nuclear factor erythroid 2-related factor 2/antioxidant responsive element (Nrf2/ARE) small molecule agonists: qHTS cell viability counter screen in human keratinocytes (AID 1919968; active = well fitted curve in the direction sought with a large enough effect in the repeat runs; an effect the other way counts as inactive or inconclusive; note: nearly all actives have a fitted effect of over 55% in size). A digest of the protocol:
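Seed 1,500 KeratinoSens cells per well, then incubate 5 h at 37 C/5% CO2. Add compounds in DMSO and incubate 23 h. Add CellTiter-Fluor, wait 1 h and read fluorescence.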
On the technique in general: In qHTS, concentration-response curves come from the screen itself.

A short description of assay [2]: Nuclear factor erythroid 2-related factor 2/antioxidant responsive element (Nrf2/ARE) small molecule agonists: luciferase reporter gene qHTS assay in human keratinocytes (AID 1919969). Note: nearly all actives have a fitted effect of over 35% in size. Note: potency is the fitted concentration of half-maximal effect.
Assay [3] has as its target Gonadotropin-releasing hormone receptor (Homo sapiens) (UniProt P30968). Description: Human gonadotropin-releasing hormone receptor (GnRHR) small molecule agonists, calcium flux assay in GnRHR-HEK293 cells (AID 1920063). Note: nearly all actives have a fitted effect of over 35% in size. The procedure, abridged: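 Cells: HEK293 stably expressing human GnRHR. Steps: overnight (18 h) culture, 1 h calcium dye loading at 37 C, compound addition, kinetic fluorescence read at 480/540 nm. Each compound tested at 15 concentrations in triplicate.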

For assay [4], the target named is KiSS-1 receptor (Homo sapiens) (UniProt Q969F8). Briefly: Human kisspeptin (KISS1R) small molecule agonists, calcium flux assay in KISS1R-HEK293 cells (AID 1920064; active = well fitted curve in the direction sought with a large enough effect in the repeat runs; an effect the other way counts as inactive or inconclusive). The procedure, abridged:
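Cells plated and incubated 18 h; dye added, 1 h at 37 C; compounds in DMSO pinned in; signal read at 480/540 nm every second for 3 min. Each compound tested at 15 concentrations in triplicate.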
In general terms: Calcium assays in cells follow changes in intracellular calcium, usually with a dye or a luminescent sensor.

The nature of assay [5]: G protein-coupled receptor (GPCR) small molecule agonists, calcium flux assay: HEK293 wild type cell line counter screen (AID 1920065). The procedure, abridged: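 Counter-screen of the Tox21 10K library for non-specific calcium release: dye-loaded cells received compounds in DMSO and were monitored by kinetic fluorescence (480/540 nm, 3 min). Fifteen concentrations, run in triplicate.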

The nature of assay [6]: p53 small molecule agonists, cell-based qHTS assay with human liver microsomes (AID 1963577). A digest of the protocol: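 In this qHTS, p53 response-element beta-lactamase cells receive test compound together with a microsome/NADPH activating system (0.5 mg/mL final each) and are incubated 16 h at 37 C before LiveBLAzer fluorescence detection.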
A short description of assay [7]: p53 small molecule agonists, cell-based qHTS assay with rat liver microsomes (AID 1963578). A digest of the protocol:
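Agonist mode in p53RE-bla reporter cells, with compounds co-incubated 16 h at 37 C alongside 0.5 mg/mL rat liver microsomes and 0.5 mg/mL NADPH (final), followed by a 2 h LiveBLAzer detection step.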

Assay [8] in a line: p53 small molecule agonists, cell-based qHTS assay with human liver microsomes: qHTS cell viability counter screen (AID 1963579). Note: nearly all actives have a fitted effect of over 45% in size. A digest of the protocol:
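Metabolically activated exposure: compounds, human liver microsomes and NADPH (0.5 mg/mL final apiece) were added to p53RE-bla cells seeded 5 h earlier, left 16 h at 37 C, and then assessed for viability by CellTiter-Glo luminescence.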

Assay [9] is described as follows: p53 small molecule agonists, cell-based qHTS assay: qHTS cell viability counter screen (AID 1963581). Note: nearly all actives have a fitted effect of over 45% in size. A digest of the protocol:
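Cells: HCT-116 with p53 response element-driven beta-lactamase. Treatment: 16 h, 37 C, compounds in DMSO. Read: CellTiter-Glo luminescence after 30 min RT.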

A short description of assay [10]: p53 small molecule agonists, cell-based qHTS assay (AID 1963582; active = well fitted activation curve with a large enough effect in the signal ratio in the repeat runs, not every such curve was filed as active; the % refers to the signal ratio). The procedure, abridged: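 Quantitative HTS in p53RE-bla cells: after a 5 h settling period, compounds delivered in DMSO were left on cells for 16 h at 37 C, and reporter induction was measured as fluorescence following 2 h substrate loading.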
The target in assay [11] is 5-hydroxytryptamine receptor 2A (Homo sapiens) (UniProt P28223). Description: 5-hydroxytryptamine receptor 2A (HTR2A) small molecule antagonists, cell-based qHTS assay (AID 1963586). Note: nearly all actives have a fitted effect of over 45% in size. Note: potency is the fitted concentration of half-maximal effect. A digest of the protocol: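 Antagonist-mode intracellular calcium assay: DOI (4 nM) added after 5 min compound pre-incubation at room temperature to dye-loaded HTR2A-CHO cells. Fluorescence followed for 3 min, sampled every second.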

Assay [12] has the same target. Briefly: 5-hydroxytryptamine receptor 2A (HTR2A) small molecule agonists, cell-based qHTS assay (AID 1963587). Note: nearly all actives have a fitted effect of over 30% in size. A digest of the protocol:
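HTR2A-CHO cells, plated 18 h at 37 C/5% CO2, dye-loaded 1 h at 37 C; compounds in DMSO added by pin tool (agonist mode). Intracellular calcium flux read as kinetic fluorescence on FDSS over 2 min at 1 s intervals.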

Assay [13] concerns the target Muscarinic acetylcholine receptor M1 (Homo sapiens) (UniProt P11229). Briefly: Cholinergic receptor muscarinic 1 (CHRM1) small molecule antagonists, cell-based qHTS assay (AID 1963588). Note: nearly all actives have a fitted effect of over 40% in size. A digest of the protocol:
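CHRM1-CHO calcium-flux assay, antagonist mode. Cells were seeded 18 h, dye-loaded 1 h at 37 C and given compound for 5 min at RT, then acetylcholine was added at 50nM. FDSS fluorescence was read 3 min; 15 concentrations, three runs.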

The target is the same in assay [14]. Description: Cholinergic receptor muscarinic 1 (CHRM1) small molecule agonists, cell-based qHTS assay (AID 1963589). Note: nearly all actives have a fitted effect of over 35% in size. The procedure, abridged:
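Agonist-mode qHTS in CHO cells stably carrying human muscarinic M1. Intracellular calcium is tracked by fluorescence every second after compound transfer; each compound runs at 15 concentrations in three independent runs.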

Assay [15] in a line: cAMP Responsive Elements (CRE) small molecule agonists, cell-based qHTS assay (AID 1963590). A digest of the protocol: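 Agonist mode qHTS in CRE-bla HEK 293T cells: compounds dosed from DMSO for 3 h at 37 C/5% CO2, followed by LiveBLAzer B/G FRET substrate for 2 h at room temperature.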
A short description of assay [16]: cAMP Responsive Elements (CRE) small molecule antagonists, cell-based qHTS assay (AID 1963591; active = well fitted inhibition curve with a large enough effect in the signal ratio in the repeat runs, not every such curve was filed as active; the % refers to the signal ratio). The procedure, abridged:
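Antagonist mode: test compounds are co-incubated with the adenylyl cyclase activator NKH477 (0.25 uM final) on CRE-bla HEK293T cells for 3 h at 37 °C, followed by LiveBLAzer substrate loading.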

The target of assay [17] is Beta-2 adrenergic receptor (Homo sapiens) (UniProt P07550). Description: Adrenergic beta2 receptor (ADRB2) small molecule antagonists, cell-based qHTS assay (AID 1963592). Note: series mostly up to about 92 µM; nearly all actives have a fitted effect of over 50% in size. A digest of the protocol:
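Cells (CHO, stable ADRB2 overexpression) incubated 18-20hr at 37C; compounds added from DMSO; agonist mix (1nM isoproterenol, 100uM IBMX, 25uM Ro-20-1724) added; 0.5hr RT; d2-cAMP and anti-cAMP-cryptate added; 1hr RT; 665/615 nm read.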

Assay [18] has as its target D(2) dopamine receptor (Homo sapiens) (UniProt P14416). Briefly: Dopamine D2 receptor (DRD2) small molecule agonists, cell-based qHTS assay (AID 1963594). Note: nearly all actives have a fitted effect of over 35% in size. The procedure, abridged: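 HEK293 cells stably expressing DRD2 were cultured 24 h at 37 C, then given Ro20-1724 (0.1 mM final) and compounds for 10 min at room temperature. NKH477 (200nM) was then added for 30 min. cAMP was read by HTRF.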

The target is the same in assay [19]. Description: Dopamine D2 receptor (DRD2) small molecule antagonists, cell-based qHTS assay (AID 1963595; active = well fitted inhibition curve with a large enough effect in the signal ratio in the repeat runs, with a control signal flat; the % refers to the signal ratio; note: potency is the fitted concentration of half-maximal effect). A digest of the protocol:
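In this cell-based antagonist screen, compounds act for 10 min at room temperature before a 30 min challenge with 12 nM quinpirole and 200 nM NKH477. cAMP is quantified by HTRF competition in DRD2-HEK293 cells containing 0.1 mM Ro20-1724.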

Assay [20] can be described thus: p53 small molecule agonists, cell-based qHTS assay with rat liver microsomes: qHTS cell viability counter screen (AID 1963580). Note: nearly all actives have a fitted effect of over 45% in size. A digest of the protocol: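 In HCT-116 cells carrying a p53 response element-bla reporter, compounds were metabolically activated in situ by rat liver microsomes with NADPH over 16 h. Cell ATP content then served as the cytotoxicity measure.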
% is set by controls: 0 for no effect and ±100 for the full control effect.

Gonadotropin-releasing hormone receptor (Homo sapiens), sequence (P30968 whole entry, looked up): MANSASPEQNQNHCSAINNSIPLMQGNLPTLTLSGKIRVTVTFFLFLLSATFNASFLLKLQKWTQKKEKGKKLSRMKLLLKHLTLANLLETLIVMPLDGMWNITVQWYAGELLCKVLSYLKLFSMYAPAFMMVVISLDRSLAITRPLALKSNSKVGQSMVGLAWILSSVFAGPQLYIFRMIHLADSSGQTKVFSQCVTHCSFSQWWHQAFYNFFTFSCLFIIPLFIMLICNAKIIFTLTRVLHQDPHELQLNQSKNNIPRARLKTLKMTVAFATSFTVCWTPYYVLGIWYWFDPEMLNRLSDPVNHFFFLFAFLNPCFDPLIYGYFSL
Muscarinic acetylcholine receptor M1 (Homo sapiens), sequence (P11229 whole entry, looked up): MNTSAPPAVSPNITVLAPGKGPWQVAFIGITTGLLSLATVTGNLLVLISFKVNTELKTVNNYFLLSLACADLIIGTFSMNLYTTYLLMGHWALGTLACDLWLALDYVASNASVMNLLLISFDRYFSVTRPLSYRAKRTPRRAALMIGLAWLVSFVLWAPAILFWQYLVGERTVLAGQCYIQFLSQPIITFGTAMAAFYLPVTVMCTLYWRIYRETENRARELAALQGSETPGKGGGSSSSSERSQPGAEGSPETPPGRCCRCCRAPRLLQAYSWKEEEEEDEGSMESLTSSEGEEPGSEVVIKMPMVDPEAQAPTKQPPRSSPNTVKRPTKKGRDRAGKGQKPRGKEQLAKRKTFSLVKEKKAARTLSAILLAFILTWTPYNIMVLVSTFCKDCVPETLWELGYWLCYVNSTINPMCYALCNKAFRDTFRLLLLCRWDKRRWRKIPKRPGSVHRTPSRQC
5-hydroxytryptamine receptor 2A (Homo sapiens), sequence (P28223 whole entry, looked up): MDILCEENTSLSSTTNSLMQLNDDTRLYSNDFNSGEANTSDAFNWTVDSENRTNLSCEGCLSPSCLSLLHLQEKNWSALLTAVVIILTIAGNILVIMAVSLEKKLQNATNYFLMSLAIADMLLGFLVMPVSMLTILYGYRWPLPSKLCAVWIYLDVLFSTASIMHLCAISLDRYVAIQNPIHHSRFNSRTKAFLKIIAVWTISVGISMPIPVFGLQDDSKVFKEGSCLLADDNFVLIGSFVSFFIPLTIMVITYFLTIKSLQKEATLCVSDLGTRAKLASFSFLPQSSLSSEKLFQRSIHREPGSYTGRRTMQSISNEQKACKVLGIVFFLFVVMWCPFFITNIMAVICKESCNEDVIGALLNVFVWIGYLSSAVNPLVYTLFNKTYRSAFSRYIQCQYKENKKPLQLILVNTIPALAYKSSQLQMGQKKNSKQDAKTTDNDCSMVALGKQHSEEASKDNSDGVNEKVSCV
D(2) dopamine receptor (Homo sapiens), sequence (P14416 whole entry, looked up): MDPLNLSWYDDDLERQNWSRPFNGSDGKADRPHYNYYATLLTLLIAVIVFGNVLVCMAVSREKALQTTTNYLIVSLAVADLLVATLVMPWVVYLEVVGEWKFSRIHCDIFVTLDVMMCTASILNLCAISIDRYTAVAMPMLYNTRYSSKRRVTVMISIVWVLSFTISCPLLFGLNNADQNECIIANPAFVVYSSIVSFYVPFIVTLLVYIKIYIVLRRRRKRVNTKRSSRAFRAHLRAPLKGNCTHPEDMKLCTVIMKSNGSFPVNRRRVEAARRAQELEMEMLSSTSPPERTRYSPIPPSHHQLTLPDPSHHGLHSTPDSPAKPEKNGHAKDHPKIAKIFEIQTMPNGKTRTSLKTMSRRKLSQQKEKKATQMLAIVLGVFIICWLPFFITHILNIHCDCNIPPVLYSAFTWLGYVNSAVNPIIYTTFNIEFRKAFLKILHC
Beta-2 adrenergic receptor (Homo sapiens), sequence (P07550 whole entry, looked up): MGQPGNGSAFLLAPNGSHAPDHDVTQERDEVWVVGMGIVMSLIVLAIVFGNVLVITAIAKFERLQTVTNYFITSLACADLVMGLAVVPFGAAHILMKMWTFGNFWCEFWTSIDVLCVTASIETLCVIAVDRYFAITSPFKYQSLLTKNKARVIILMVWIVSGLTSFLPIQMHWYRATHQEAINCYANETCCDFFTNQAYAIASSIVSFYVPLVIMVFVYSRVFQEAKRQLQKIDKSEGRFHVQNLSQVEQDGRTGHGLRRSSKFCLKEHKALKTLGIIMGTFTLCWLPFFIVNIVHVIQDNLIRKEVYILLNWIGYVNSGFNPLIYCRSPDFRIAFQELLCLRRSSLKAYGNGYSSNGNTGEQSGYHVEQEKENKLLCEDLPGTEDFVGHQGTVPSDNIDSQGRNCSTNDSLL
KiSS-1 receptor (Homo sapiens), sequence (Q969F8 whole entry, looked up): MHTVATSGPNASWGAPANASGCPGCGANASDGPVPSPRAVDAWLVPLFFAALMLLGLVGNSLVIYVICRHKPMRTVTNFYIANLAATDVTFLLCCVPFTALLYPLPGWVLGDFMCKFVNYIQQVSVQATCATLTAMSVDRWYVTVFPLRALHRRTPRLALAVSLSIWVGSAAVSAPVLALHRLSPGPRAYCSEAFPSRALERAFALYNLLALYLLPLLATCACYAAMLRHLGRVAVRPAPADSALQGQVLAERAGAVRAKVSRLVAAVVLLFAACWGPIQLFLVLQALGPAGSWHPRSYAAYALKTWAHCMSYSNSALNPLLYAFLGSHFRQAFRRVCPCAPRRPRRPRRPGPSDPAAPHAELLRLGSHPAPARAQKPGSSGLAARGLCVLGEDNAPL

In the case of `COc1cc(OC)cc(OC)c1`, the Potency result in [1], in assay [2], in assay [3], in assay [6], in assay [7] and in assay [8] was “inactive” throughout. In addition, the Potency entry in assay [9], in assay [10], in assay [11], in assay [12], in [13] and in assay [14] was “inactive” throughout. Moreover, the Potency entry in [15], in [16], in [17], in assay [18] and in assay [19] was “inactive” each time. Further, the outcome in [4] and in [5] was inactive.
As for `COc1c(C)c2c(c(O)c1C/C=C(\C)CCC(=O)O)C(=O)OC2`, the Potency entry in [1], in assay [2], in [3], in [6], in [7] and in assay [8] was “inactive” in each case. The Potency entry in assay [20], in [17], in [18] and in assay [19] was “inactive” in each case. The result in assay [4] and in assay [5] was inactive.
On to `CN(C)CCC=C1c2ccccc2C=Cc2ccccc21`, for which the Potency result in assay [1], in [2], in [3], in [6], in assay [7] and in [8] was “inactive” throughout. In addition, the Potency entry in [20], in [12], in assay [13], in assay [14], in assay [15] and in assay [16] was “inactive” in each case. Further, the Potency entry in assay [18] is “inactive”. Also, the outcome in assay [4] and in assay [5] was inactive. The Potency in [11] is 0.818 µM (active); in [19], 33.5 µM (active).
As for `C=CC(=C)CC/C=C(\C)CCC=C(C)C`, the activity change, negative = cytotoxicity is -0.584% [at 19 µM] in [1], 1.39% [at 13.5 µM] in [8] and 2.84% [at 13.5 µM] in assay [9]. In [2], the activity, positive = activation was 7.55% [at 19 µM]. In addition, the activity change in [3] was 1.61% [at 11.8 µM, active compounds read high]. For the same molecule, the activation in assay [4] was 5.69% [at 15.8 µM]; in assay [5] it was -1.2% [at 11.8 µM]; in assay [6], -0.261% [at 13.5 µM]; in [7], 0.56% [at 13.6 µM]; in assay [10], -2.41% [at 13.5 µM]; in [12], 6.61% [at 15.9 µM]. Further, the values for the activation in assay [14], in assay [15] and in [18] were -0.116% [at 15.8 µM], 0.237% [at 19 µM] and -0.761% [at 19 µM], respectively. Besides, the activity, negative = inhibition is 22.2% [at 12.7 µM] in [11] and -6.65% [at 12.6 µM] in assay [13]. Moreover, the activity change, negative = inhibition in [16] is 1.53% [at 18.9 µM]; in [17], 10.9% [at 19 µM]; in assay [19], -0.805% [at 18.9 µM].
Consider `CC1=C(/C=C/C(C)=C/C=C/C(C)=C\C(=O)O)C(C)(C)CCC1`, for which the Potency result in assay [1], in [3], in assay [6], in assay [7], in [8] and in assay [20] was “inactive” in each case. Also, the Potency result in [16], in [17], in [18] and in assay [19] was “inactive” in each case. Moreover, the Potency in assay [2] is 68.8 µM (active). The result in [4] and in assay [5] was inactive.
In the case of `CN1C(C)(C)CCCC1(C)C`, the Potency entry in assay [1], in [2], in [3], in [6], in [7] and in assay [8] was “inactive” in each case. The Potency result in assay [20], in assay [11], in [12], in assay [13], in [14] and in assay [15] was “inactive” each time. Besides, the Potency result in assay [16], in [17] and in assay [19] was “inactive” in each case. Also, the outcome in assay [4] and in assay [5] was inactive.
With `O=Cc1c2ccccc2c(Cl)c2ccccc12`, the Potency entry in assay [1], in assay [3], in assay [6], in assay [7], in [8] and in assay [20] was “inactive” throughout. Moreover, the Potency result in assay [11], in [12], in assay [14], in [15], in assay [16] and in [18] was “inactive” in each case. Moreover, in assay [19], the Potency entry was “inactive”. In addition, in [2], the Potency was 7.51 µM (active). For the same molecule, the result in assay [4] and in assay [5] was inactive.
In the case of `CC(C)CCCC(C)(C)O`, the Potency result in [1], in assay [2], in [3], in assay [6], in [7] and in [8] was “inactive” in each case. Besides, the Potency entry in assay [9], in assay [10], in assay [11], in [12], in assay [13] and in assay [14] was “inactive” each time. Moreover, the Potency result in assay [15], in assay [16], in assay [17], in assay [18] and in assay [19] was “inactive” each time. Further, the result in [4] and in assay [5] was inactive.
